Source: PubChem BioAssay (NCATS)
Several values for one entry are separate records, joined by “and”; a condition that tells them apart may be missing. Identical values can stand only once. Records with an inconclusive call do not appear. Activity calls are given as the source filed them. Calls follow the shape of the full dose curve.

Legend:
[1] = Primary qHTS for inhibitors of SARS-S pseudo-typed particle cell entry (AID 1479145); settings: outcome: dose series up to 57.1 µM unless noted; also: nearly all actives have a fitted effect of over 45% in size; as to activity change, negative = inhibition: % is scaled to controls: 0 for no effect and ±100 for the full control effect
[2] = Primary qHTS for Huh7 cytotoxicity: counterscreen for inhibitors of MERS-S pseudotyped particle cell entry (AID 1479147); settings: outcome: dose series up to 57.1 µM unless noted; as to activity change, negative = cytotoxicity: % is scaled to controls: 0 for no effect and ±100 for the full control effect
[3] = Primary qHTS for inhibitors of MERS-S pseudo-typed particle cell entry (AID 1479149); settings: outcome: dose series up to 57.1 µM unless noted; also: nearly all actives have a fitted effect of over 60% in size
[4] = Primary qHTS for Vero E6 cytotoxicity: counterscreen for inhibitors of SARS-S pseudo-typed particle cell entry (AID 1479150); settings: outcome: dose series up to 57.1 µM unless noted; as to activity change, negative = cytotoxicity: % is scaled to controls: 0 for no effect and ±100 for the full control effect
[5] = Cytotoxicity counterscreen for inhibitors of SARS-CoV-2 cell entry (AID 1645845); settings: outcome: dose series up to 57.1 µM unless noted; also: nearly all actives have a fitted effect of over 50% in size; as to activity change, negative = cytotoxicity: % is scaled to controls: 0 for no effect and ±100 for the full control effect
Summary of the method: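 48 h compound treatment (after 1 h preincubation), HEK293-ACE2 cells, 37 C/5% CO2; ATP luminescence endpoint; normalized to cell wells and media blanks.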

[6] = Primary qHTS to identify inhibitors of SARS-CoV-2 cell entry (AID 1645846); settings: SARS-CoV-2 pseudovirus cell entry assay, luminescence; activity change, negative = inhibition: at 57.1 µM (top of the series) unless noted; also: nearly all actives have a fitted effect of over 45% in size
Summary of the method: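 Inhibition of spike-mediated entry was scored in human ACE2-transfected Expi293F cells. Particles were MLV-pseudotyped with Wuhan-Hu-1 S carrying a 19-aa C-terminal deletion; signal was luciferase after two days, scaled between spike PP and fusion-protein-free PP.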

CCOC(=O)CN[C@@H](C(=O)N1CC[C@H]1C(=O)NCc1ccc(/C(N)=N/O)cc1)C1CCCCC1
inactive: Potency [1] | Potency [2] | Potency [3] | Potency [4] | Potency [5]
-19.7%: activity change, negative = inhibition [6]

NCCCC[C@H](NC(=O)[C@@H]1CCCN1C(=O)[C@@H]1CSSC[C@H](N)C(=O)N[C@@H](Cc2ccc(O)cc2)C(=O)N[C@@H](Cc2ccccc2)C(=O)N[C@@H](CCC(N)=O)C(=O)N[C@@H](CC(N)=O)C(=O)N1)C(=O)NCC(N)=O
inactive: Potency [1] | Potency [2] | Potency [3] | Potency [4] | Potency [5]
-25.1%: activity change, negative = inhibition [6]

O=C[C@H](O)[C@@H](O)[C@H](O)[C@H](O)CO
inactive: Potency [1] | Potency [2] | Potency [3] | Potency [4] | Potency [5] | Potency [6]

CC(O)C(CO)NC(=O)C1CSSCC(NC(=O)C(N)Cc2ccccc2)C(=O)NC(Cc2ccccc2)C(=O)NC(Cc2c[nH]c3ccccc23)C(=O)NC(CCCCN)C(=O)NC(C(C)O)C(=O)N1 (configuration not stated)
inactive: Potency [1] | Potency [2] | Potency [3] | Potency [4] | Potency [5]
-15.6% [at 27.1 µM]: activity change, negative = inhibition [6]

CC(=O)O[C@H]1CC[C@@]2(C)C(=CC[C@H]3[C@@H]4CC[C@H](C(C)=O)[C@@]4(C)CC[C@@H]32)C1
inactive: Potency [1] | Potency [2] | Potency [3] | Potency [4] | Potency [5]
-16.3%: activity change, negative = inhibition [6]

CCC(C(=O)NC(N)=O)c1ccccc1 (configuration not stated)
-16.3%: activity change, negative = inhibition [6]
inactive: Potency [1] | Potency [2] | Potency [3] | Potency [4] | Potency [5]

CNC(=O)C[C@@H](N)C(=O)N[C@@H](C(=O)N[C@@H]1C(=O)N2[C@@H]1SC(C)(C)[C@@H]2C(=O)O)c1ccc(O)cc1
inactive: Potency [1] | Potency [2] | Potency [3] | Potency [4] | Potency [5]
-19.8%: activity change, negative = inhibition [6]

C=CCOc1ccc(CC(=O)O)cc1Cl
inactive: Potency [1] | Potency [2] | Potency [3] | Potency [4] | Potency [5]
-9.87% [at 114 µM]: activity change, negative = inhibition [6]

C#C[C@]1(O)CC[C@H]2[C@@H]3CCC4=CC(=O)CCC4[C@H]3CC[C@@]21CC (some centres not stated)
-19.1%: activity change, negative = inhibition [6]
inactive: Potency [1] | Potency [2] | Potency [3] | Potency [4] | Potency [5]

CCCCCCCCCCCCCCCCOc1nc2ccc(C)cc2c(=O)o1
inactive: Potency [1] | Potency [2] | Potency [3] | Potency [4] | Potency [5]
-28.4%: activity change, negative = inhibition [6]

CCOc1ccc(Cc2cc([C@@H]3O[C@H](CO)[C@@H](O)[C@H](O)[C@H]3O)ccc2Cl)cc1
inactive: Potency [1] | Potency [2] | Potency [3] | Potency [4] | Potency [5]
0.66%: activity change, negative = inhibition [6]

Cc1cc2nc3c(=O)[nH]c(=O)nc-3n(C[C@@H](O)[C@@H](O)[C@@H](O)COP(=O)(O)O)c2cc1C
-22.9% [at 11.3 µM]: activity change, negative = inhibition [6]
inactive: activity change, negative = inhibition [1] -30.5% [at 11.4 µM] | outcome [2] inactive [at 11.4 µM] | outcome [3] inactive [at 11.4 µM] | activity change, negative = cytotoxicity [4] 1.24% [at 11.4 µM] | activity change, negative = cytotoxicity [5] 3.55% [at 11.3 µM]

COc1ccc(C(=O)N2CCN(c3ccc4c(c3)CCC(=O)N4)CC2)cc1OC
3.69% and -19.3%: activity change, negative = inhibition [6]
inactive: Potency [1] | Potency [2] | Potency [3] | Potency [4] | Potency [5]

CO[C@@H]1[C@@H](O[C@@H]2O[C@H](C)[C@@H](O[C@H]3C[C@@](C)(O)[C@H](O)[C@H](C)O3)[C@H](N(C)C)[C@H]2O)[C@@H](CC=O)C[C@@H](C)[C@@H](O[C@H]2CC[C@H](N(C)C)[C@@H](C)O2)/C=C/C=C/C[C@H](C)OC(=O)C[C@H]1O
-34.9%: activity change, negative = inhibition [6]
inactive: Potency [1] | Potency [2] | Potency [3] | Potency [4] | Potency [5]

C[C@@H]1O[C@@H](O[C@@H]2/C=C/C=C/C=C\C=C\C[C@H](C)OC(=O)/C=C/[C@H]3O[C@@H]3C[C@H](O)C[C@]3(O)C[C@@H](O)[C@@H](C(=O)O)[C@H](C2)O3)[C@H](O)[C@H](N)[C@@H]1O
-12.9% [at 11.3 µM]: activity change, negative = inhibition [6]
inactive: activity change, negative = inhibition [1] -7.42% [at 11.4 µM] | activity change, negative = cytotoxicity [2] 0.894% [at 11.4 µM] | outcome [3] inactive [at 11.4 µM] | activity change, negative = cytotoxicity [4] -4.87% [at 11.4 µM] | activity change, negative = cytotoxicity [5] 1.93% [at 11.3 µM]

O=P(O)(O)OP(=O)(O)O
-3.78%: activity change, negative = inhibition [6]
inactive: Potency [1] | Potency [2] | Potency [3] | Potency [4] | Potency [5]

CC[C@H]1OC(=O)[C@H](C)[C@@H](O[C@H]2C[C@@](C)(OC)[C@@H](O)[C@H](C)O2)[C@H](C)[C@@H](O[C@@H]2O[C@H](C)C[C@H](N(C)C)[C@H]2O)C(C)(O)C[C@@H](C)/C(=N\OCOCCOC)[C@H](C)[C@@H](O)[C@]1(C)O (some centres not stated)
inactive: Potency [1] | Potency [2] | Potency [3] | Potency [4] | Potency [5] | Potency [6]

C=C1CC2C3CCC4=CC(=O)C=C[C@]4(C)[C@@]3(F)[C@@H](O)C[C@]2(C)[C@@]1(O)C(=O)COC(C)=O (some centres not stated)
inactive: Potency [1] | Potency [2] | Potency [3] | Potency [4] | Potency [5] | Potency [6]

O=C(O)[C@@H]1CCCN1
inactive: Potency [1] | Potency [2] | Potency [3] | Potency [4] | Potency [5] | Potency [6]

O=C(O)C1CCc2cc(C3CCCCC3)c(Cl)cc21 (configuration not stated)
-32.2%: activity change, negative = inhibition [6]
inactive: Potency [1] | Potency [2] | Potency [3] | Potency [4] | Potency [5]

CCCCCCCCCC(=O)OCCN1CCN(CC/C=C2/c3ccccc3Sc3ccc(Cl)cc32)CC1
-15%: activity change, negative = inhibition [6]
inactive: Potency [1] | Potency [2] | Potency [3] | Potency [4] | Potency [5]

O=S(=O)(O)Oc1ccc(C(c2ccc(OS(=O)(=O)O)cc2)c2ccccn2)cc1
inactive: Potency [1] | Potency [2] | Potency [3] | Potency [4] | Potency [5] | Potency [6]
